In PubChem BioAssay (Tox21):
Several values for one entry are separate records, joined by “and”; a condition that tells them apart may be missing. Equal entries are not always repeated. Records with an inconclusive call do not appear. A call without a number means that no potency is given here. Activity calls are given as the source filed them. Calls come from the whole dose curve; as a rule, active = well fitted cell-killing curve with a large enough effect in the repeat runs; inconclusive = weak or mixed curves, or effect the other way; inactive = flat fitted curve, though single readings scatter.

How the values were obtained:
[1] = cAMP Responsive Elements (CRE) small molecule antagonists, cell-based qHTS assay: qHTS cell viability counter screen (AID 2060913); note: nearly all actives have a fitted effect of over 40% in size
Outline: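 HEK293T CRE-bla, 2,000 cells/well, 18 h preincubation; cpd in DMSO + NKH477 0.25 uM final, 3 h 37 C/5% CO2; LiveBLAzer 2 h RT, then CellTiter-Glo 30 min RT, luminescence.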

[2] = cAMP Responsive Elements (CRE) small molecule agonists, cell-based qHTS assay: qHTS cell viability counter screen (AID 2060914); note: nearly all actives have a fitted effect of over 50% in size
Outline: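 In the same wells as the reporter read, viability of CRE-bla HEK 293T cells was quantified by CellTiter-Glo luminescence after a 3 h compound exposure.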
Potency is the fitted concentration of half-maximal effect.

ClCc1ccccc1
Potency [1]: inactive | Potency [2]: inactive

CC(C)(C)c1cc(O)ccc1O
Potency [1]: inactive | Potency [2]: inactive

CCCC(C)C1(CC)C(=O)N=C(S)NC1=O (stereo not given)
Potency [1]: inactive | Potency [2]: inactive

CCOP(=S)(OCC)SCn1c(=O)oc2cc(Cl)ccc21
Potency [1]: inactive | Potency [2]: inactive

C#C[C@]1(O)C=C[C@H]2[C@@H]3CCC4=CC(=O)CC[C@@H]4[C@H]3CC[C@@]21CC
Potency [1]: inactive | Potency [2]: inactive

CCn1cc[n+](C)c1 (tested in a mixture with another compound)
Potency [1]: inactive | Potency [2]: inactive

CCCOC(=O)c1cncn1C(C)c1ccccc1 (stereo not given)
Potency [1]: inactive | Potency [2]: inactive

O=C(O)C(O)C(O)C(=O)O (stereo not given)
Potency [1]: inactive | Potency [2]: inactive

C/C=C/c1ccc2c(c1)OCO2
Potency [1]: inactive | Potency [2]: inactive

COC(=O)NS(=O)(=O)c1ccc(N)cc1
Potency [1]: inactive | Potency [2]: inactive

C[N+]1(C)CCCCC1
Potency [1]: inactive | Potency [2]: inactive

CN(C)c1ccc(N=Nc2ccccc2)cc1
Potency [1]: inactive | Potency [2]: inactive

N#CNC#N
Potency [1]: inactive | Potency [2]: inactive

CN1C(=O)COc2c(C(=O)NC3CN4CCC3CC4)cc(Cl)cc21 (stereo not given)
Potency [1]: inactive | Potency [2]: inactive

CC(C)C#N
Potency [1]: inactive | Potency [2]: inactive

Cc1cc(-c2cc(C)c(N)c(C)c2)cc(C)c1N
Potency [1]: inactive | Potency [2]: inactive

COP(=S)(OC)Oc1nc(Cl)c(Cl)cc1Cl
Potency [1]: inactive | Potency [2]: inactive

CN(CCCC(O)c1cccnc1)N=O (stereo not given)
Potency [1]: inactive | Potency [2]: inactive

Nc1cc(Cl)ccc1Cl
Potency [1]: inactive | Potency [2]: inactive

Cc1ccc(C(=O)Cl)cc1
Potency [1]: inactive | Potency [2]: inactive

CC(C)(C#N)N=NC(C)(C)C#N
Potency [1]: inactive | Potency [2]: inactive

C=CCC1(C(C)CC)C(=O)NC(=O)NC1=O (stereo not given)
Potency [1]: inactive | Potency [2]: inactive

CCCC[P+](CC)(CCCC)CCCC (tested in a mixture with another compound)
Potency [1]: inactive | Potency [2]: inactive

CC(C)(c1ccccc1)c1ccc(O)c(C(C)(C)c2ccccc2)c1
Potency [1]: 42.9 µM (active) and 54.5 µM (active) | Potency [2]: 60.6 µM (active) and 61.1 µM (active)

O=C(CCl)C(Cl)Cl
Potency [1]: inactive | Potency [2]: inactive

CCOP(=S)(Oc1ccc([N+](=O)[O-])cc1)c1ccccc1 (stereo not given)
Potency [1]: inactive | Potency [2]: inactive

[N-]=[N+]=CC(=O)OC[C@H](N)C(=O)O
Potency [1]: inactive | Potency [2]: inactive

CCN(CC)C1CCCCC1
Potency [1]: inactive | Potency [2]: inactive

Oc1ccc(C(=C(Cl)Cl)c2ccc(O)cc2)cc1
Potency [1]: inactive | Potency [2]: inactive

CC(c1ccc(O)cc1)c1ccc(O)cc1
Potency [1]: inactive | Potency [2]: inactive

CCOP(=O)(OCC)SCCSCC
Potency [1]: inactive | Potency [2]: inactive

NCCc1cc(O)c(O)cc1O
Potency [1]: inactive | Potency [2]: inactive

CC(=O)[O-].CC(=O)[O-].[Hg+2]
Potency [1]: 8.63 µM (active) | Potency [2]: 10.9 µM (active)

O=C(Cc1ccccc1)c1ccccc1
Potency [1]: inactive | Potency [2]: inactive

Nc1cccnc1
Potency [1]: inactive | Potency [2]: inactive

Nc1ccccc1C(=O)Oc1ccc2ccccc2c1
Potency [1]: inactive | Potency [2]: inactive

CC(C)(C)NCC(O)c1cc(Cl)c(N)c(C(F)(F)F)c1 (stereo not given)
Potency [1]: inactive | Potency [2]: inactive

O=c1[nH]c2ccccc2c(=O)o1
Potency [1]: inactive | Potency [2]: inactive

C[C@]12CC[C@H]3[C@@H](CCC4=CC(=O)CC[C@@]43C)[C@@H]1CC[C@@H]2C(=O)O
Potency [1]: inactive | Potency [2]: inactive

O=CNC(N1CCN(C(NC=O)C(Cl)(Cl)Cl)CC1)C(Cl)(Cl)Cl (stereo not given)
Potency [1]: inactive | Potency [2]: inactive

N#CCCSCCC#N
Potency [1]: inactive | Potency [2]: inactive

CC(C)(N)Cc1ccccc1Cl
Potency [1]: inactive | Potency [2]: inactive

C1CN2CCN1CC2
Potency [1]: inactive | Potency [2]: inactive

CS/C(C)=N/OC(=O)N(C)SN(C)C(=O)O/N=C(\C)SC
Potency [1]: inactive | Potency [2]: inactive

c1cc[c]([Hg][c]2ccccc2)cc1
Potency [1]: inactive | Potency [2]: inactive

O=C1C(I)=CC(=C(c2cc(I)c(O)c(I)c2)c2ccccc2C(=O)O)C=C1I
Potency [1]: inactive | Potency [2]: inactive

Oc1ccc2ccc3cccc4ccc1c2c34
Potency [1]: inactive | Potency [2]: inactive

CNCC(O)c1ccc(O)cc1 (stereo not given)
Potency [1]: inactive | Potency [2]: inactive

NC1=NC(=O)C(c2ccccc2)O1 (stereo not given)
Potency [1]: inactive | Potency [2]: inactive

c1cc[c]([Sb]([c]2ccccc2)[c]2ccccc2)cc1
Potency [1]: inactive | Potency [2]: inactive

COC(=O)N(C(=O)N1COC2(C(=O)OC)Cc3cc(Cl)ccc3C2=N1)c1ccc(OC(F)(F)F)cc1 (stereo not given)
Potency [1]: inactive | Potency [2]: inactive

COCc1cnc(C2=NC(C)(C(C)C)C(=O)N2)c(C(=O)O)c1 (stereo not given)
Potency [1]: inactive | Potency [2]: inactive

OCCBr
Potency [1]: inactive | Potency [2]: inactive

Cc1cccc([N+](=O)[O-])c1
Potency [1]: inactive | Potency [2]: inactive

CCCCON=O
Potency [1]: inactive | Potency [2]: inactive
